Source: ChEMBL document CHEMBL1961873, “Compounds: GSK PKIS; Assays: Nanosyn kinase panel” (2012)

Legend:
[1] = target: MAP/microtubule affinity-regulating kinase 3 (Homo sapiens) (UniProt P27448); details: at 1 µM;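 further: reported values are averaged percent inhibition of MARK3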
[2] = target: T1, MAP/microtubule affinity-regulating kinase 4 (Homo sapiens) (UniProt Q96L34); details: at 0.1 µM
T1 sequence (whole entry): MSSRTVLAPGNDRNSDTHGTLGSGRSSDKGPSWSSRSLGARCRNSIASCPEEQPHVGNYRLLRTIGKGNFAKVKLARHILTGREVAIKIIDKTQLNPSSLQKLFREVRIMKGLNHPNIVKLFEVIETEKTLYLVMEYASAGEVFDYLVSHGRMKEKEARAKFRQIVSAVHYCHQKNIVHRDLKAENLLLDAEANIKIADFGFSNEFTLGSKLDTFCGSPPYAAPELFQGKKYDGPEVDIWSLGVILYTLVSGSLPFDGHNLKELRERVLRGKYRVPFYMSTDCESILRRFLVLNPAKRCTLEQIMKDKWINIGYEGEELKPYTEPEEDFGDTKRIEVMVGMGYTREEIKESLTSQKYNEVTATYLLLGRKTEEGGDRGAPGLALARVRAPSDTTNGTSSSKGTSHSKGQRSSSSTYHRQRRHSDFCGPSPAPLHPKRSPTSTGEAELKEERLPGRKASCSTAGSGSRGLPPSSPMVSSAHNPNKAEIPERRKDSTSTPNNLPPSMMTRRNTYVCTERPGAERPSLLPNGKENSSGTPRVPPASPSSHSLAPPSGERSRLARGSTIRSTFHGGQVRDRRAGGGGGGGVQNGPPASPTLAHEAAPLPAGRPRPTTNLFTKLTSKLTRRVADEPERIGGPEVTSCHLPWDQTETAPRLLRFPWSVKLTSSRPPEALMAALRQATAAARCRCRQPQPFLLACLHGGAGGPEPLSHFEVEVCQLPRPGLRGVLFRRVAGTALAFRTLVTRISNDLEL

[3] = target: T1, MAP/microtubule affinity-regulating kinase 4 (Homo sapiens); details: at 1 µM
[4] = target: Maternal embryonic leucine zipper kinase (Homo sapiens) (UniProt Q14680); details: at 0.1 µM
[5] = target: Maternal embryonic leucine zipper kinase (Homo sapiens) (UniProt Q14680); details: at 1 µM
[6] = target: MAP kinase-interacting serine/threonine-protein kinase 1 (Homo sapiens) (UniProt Q9BUB5); details: at 0.1 µM
[7] = target: MAP kinase-interacting serine/threonine-protein kinase 1 (Homo sapiens) (UniProt Q9BUB5); details: at 1 µM
[8] = target: MAP kinase-interacting serine/threonine-protein kinase 2 (Homo sapiens) (UniProt Q9HBH9); details: at 0.1 µM
[9] = target: MAP kinase-interacting serine/threonine-protein kinase 2 (Homo sapiens) (UniProt Q9HBH9); details: at 1 µM
[10] = target: Serine/threonine-protein kinase MARK2 (Homo sapiens) (UniProt Q7KZI7); details: at 0.1 µM
[11] = target: Serine/threonine-protein kinase MARK2 (Homo sapiens) (UniProt Q7KZI7); details: at 1 µM
[12] = target: PAS domain-containing serine/threonine-protein kinase (Homo sapiens) (UniProt Q96RG2); details: at 0.1 µM
[13] = target: PAS domain-containing serine/threonine-protein kinase (Homo sapiens) (UniProt Q96RG2); details: at 1 µM
[14] = target: Phosphorylase b kinase gamma catalytic chain, skeletal muscle/heart isoform (Homo sapiens) (UniProt Q16816); details: at 0.1 µM
[15] = target: Phosphorylase b kinase gamma catalytic chain, skeletal muscle/heart isoform (Homo sapiens) (UniProt Q16816); details: at 1 µM
[16] = target: T2, Phosphorylase b kinase gamma catalytic chain, liver/testis isoform (Homo sapiens) (UniProt P15735); details: at 0.1 µM
T2 sequence (whole entry): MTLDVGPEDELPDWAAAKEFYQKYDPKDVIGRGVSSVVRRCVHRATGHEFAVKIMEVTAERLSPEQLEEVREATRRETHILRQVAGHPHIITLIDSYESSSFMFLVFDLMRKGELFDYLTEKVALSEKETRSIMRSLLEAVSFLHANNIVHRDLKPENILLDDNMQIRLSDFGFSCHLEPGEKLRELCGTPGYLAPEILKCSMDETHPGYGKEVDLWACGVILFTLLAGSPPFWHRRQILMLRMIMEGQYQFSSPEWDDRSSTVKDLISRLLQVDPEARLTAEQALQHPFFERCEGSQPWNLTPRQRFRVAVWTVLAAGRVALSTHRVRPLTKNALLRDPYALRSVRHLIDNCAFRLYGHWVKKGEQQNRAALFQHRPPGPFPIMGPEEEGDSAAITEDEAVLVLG

[17] = target: T2, Phosphorylase b kinase gamma catalytic chain, liver/testis isoform (Homo sapiens); details: at 1 µM
[18] = target: Serine/threonine-protein kinase pim-1 (Homo sapiens) (UniProt P11309); details: at 0.1 µM
[19] = target: Serine/threonine-protein kinase pim-1 (Homo sapiens) (UniProt P11309); details: at 1 µM
[20] = target: Serine/threonine-protein kinase pim-2 (Homo sapiens) (UniProt Q9P1W9); details: at 0.1 µM;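 further: reported value is the mean percent inhibition of PIM2, measured in the GSK PKIS kinase inhibitor set screen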
Serine/threonine-protein kinase pim-2 (Homo sapiens), sequence (Q9P1W9 whole entry, looked up): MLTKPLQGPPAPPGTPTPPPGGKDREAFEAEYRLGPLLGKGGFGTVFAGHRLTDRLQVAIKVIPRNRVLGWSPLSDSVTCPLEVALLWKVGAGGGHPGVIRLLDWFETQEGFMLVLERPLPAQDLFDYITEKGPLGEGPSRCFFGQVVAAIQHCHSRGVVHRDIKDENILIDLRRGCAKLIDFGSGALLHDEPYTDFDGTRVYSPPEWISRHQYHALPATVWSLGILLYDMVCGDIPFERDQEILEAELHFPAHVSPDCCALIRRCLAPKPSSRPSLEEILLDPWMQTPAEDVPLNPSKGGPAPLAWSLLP

MAP/microtubule affinity-regulating kinase 3 (Homo sapiens), sequence (P27448 whole entry, looked up): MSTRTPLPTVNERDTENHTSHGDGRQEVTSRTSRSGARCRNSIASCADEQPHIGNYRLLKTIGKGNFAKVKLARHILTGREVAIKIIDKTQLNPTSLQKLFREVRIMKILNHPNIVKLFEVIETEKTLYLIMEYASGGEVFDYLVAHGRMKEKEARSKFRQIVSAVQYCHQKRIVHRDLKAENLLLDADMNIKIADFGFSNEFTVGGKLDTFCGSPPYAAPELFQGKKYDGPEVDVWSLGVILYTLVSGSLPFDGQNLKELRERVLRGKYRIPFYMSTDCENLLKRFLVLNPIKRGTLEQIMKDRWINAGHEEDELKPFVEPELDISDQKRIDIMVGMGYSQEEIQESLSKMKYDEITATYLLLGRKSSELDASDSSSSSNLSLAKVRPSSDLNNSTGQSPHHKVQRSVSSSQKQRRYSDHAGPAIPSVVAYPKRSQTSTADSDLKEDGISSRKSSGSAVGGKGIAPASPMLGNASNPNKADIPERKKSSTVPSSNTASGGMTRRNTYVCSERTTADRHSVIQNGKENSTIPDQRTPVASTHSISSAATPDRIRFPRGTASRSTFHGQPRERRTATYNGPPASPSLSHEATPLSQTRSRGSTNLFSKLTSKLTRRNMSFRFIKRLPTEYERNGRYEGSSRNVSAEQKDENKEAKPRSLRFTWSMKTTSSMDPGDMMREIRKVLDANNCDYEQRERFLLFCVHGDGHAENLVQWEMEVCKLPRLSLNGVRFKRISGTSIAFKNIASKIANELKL
Phosphorylase b kinase gamma catalytic chain, skeletal muscle/heart isoform (Homo sapiens), sequence (Q16816 whole entry, looked up, canonical isoform): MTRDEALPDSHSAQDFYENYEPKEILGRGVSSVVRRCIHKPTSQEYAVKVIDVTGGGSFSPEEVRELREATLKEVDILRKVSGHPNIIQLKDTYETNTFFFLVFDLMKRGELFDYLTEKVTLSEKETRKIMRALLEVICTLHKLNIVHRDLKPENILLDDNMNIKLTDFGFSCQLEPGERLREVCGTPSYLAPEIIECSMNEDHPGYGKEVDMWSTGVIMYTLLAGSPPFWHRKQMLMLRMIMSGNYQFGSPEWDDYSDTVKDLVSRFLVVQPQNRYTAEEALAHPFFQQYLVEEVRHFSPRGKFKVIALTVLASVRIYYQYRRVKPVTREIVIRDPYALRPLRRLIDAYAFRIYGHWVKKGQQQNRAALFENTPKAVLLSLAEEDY
MAP kinase-interacting serine/threonine-protein kinase 1 (Homo sapiens), sequence (Q9BUB5 whole entry, looked up): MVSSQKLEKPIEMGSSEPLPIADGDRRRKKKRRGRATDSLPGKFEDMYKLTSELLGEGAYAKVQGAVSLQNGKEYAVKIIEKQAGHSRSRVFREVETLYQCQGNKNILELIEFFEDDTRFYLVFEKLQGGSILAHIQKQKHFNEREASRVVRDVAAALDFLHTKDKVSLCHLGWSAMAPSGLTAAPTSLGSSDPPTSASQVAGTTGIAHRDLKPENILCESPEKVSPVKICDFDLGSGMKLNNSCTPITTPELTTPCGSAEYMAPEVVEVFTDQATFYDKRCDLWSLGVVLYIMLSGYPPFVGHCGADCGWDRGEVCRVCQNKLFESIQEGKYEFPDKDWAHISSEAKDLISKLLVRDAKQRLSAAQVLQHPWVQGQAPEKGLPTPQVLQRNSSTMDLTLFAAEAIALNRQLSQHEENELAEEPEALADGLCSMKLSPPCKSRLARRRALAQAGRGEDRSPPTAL
PAS domain-containing serine/threonine-protein kinase (Homo sapiens), sequence (Q96RG2 whole entry, the tested form may be a part, canonical isoform): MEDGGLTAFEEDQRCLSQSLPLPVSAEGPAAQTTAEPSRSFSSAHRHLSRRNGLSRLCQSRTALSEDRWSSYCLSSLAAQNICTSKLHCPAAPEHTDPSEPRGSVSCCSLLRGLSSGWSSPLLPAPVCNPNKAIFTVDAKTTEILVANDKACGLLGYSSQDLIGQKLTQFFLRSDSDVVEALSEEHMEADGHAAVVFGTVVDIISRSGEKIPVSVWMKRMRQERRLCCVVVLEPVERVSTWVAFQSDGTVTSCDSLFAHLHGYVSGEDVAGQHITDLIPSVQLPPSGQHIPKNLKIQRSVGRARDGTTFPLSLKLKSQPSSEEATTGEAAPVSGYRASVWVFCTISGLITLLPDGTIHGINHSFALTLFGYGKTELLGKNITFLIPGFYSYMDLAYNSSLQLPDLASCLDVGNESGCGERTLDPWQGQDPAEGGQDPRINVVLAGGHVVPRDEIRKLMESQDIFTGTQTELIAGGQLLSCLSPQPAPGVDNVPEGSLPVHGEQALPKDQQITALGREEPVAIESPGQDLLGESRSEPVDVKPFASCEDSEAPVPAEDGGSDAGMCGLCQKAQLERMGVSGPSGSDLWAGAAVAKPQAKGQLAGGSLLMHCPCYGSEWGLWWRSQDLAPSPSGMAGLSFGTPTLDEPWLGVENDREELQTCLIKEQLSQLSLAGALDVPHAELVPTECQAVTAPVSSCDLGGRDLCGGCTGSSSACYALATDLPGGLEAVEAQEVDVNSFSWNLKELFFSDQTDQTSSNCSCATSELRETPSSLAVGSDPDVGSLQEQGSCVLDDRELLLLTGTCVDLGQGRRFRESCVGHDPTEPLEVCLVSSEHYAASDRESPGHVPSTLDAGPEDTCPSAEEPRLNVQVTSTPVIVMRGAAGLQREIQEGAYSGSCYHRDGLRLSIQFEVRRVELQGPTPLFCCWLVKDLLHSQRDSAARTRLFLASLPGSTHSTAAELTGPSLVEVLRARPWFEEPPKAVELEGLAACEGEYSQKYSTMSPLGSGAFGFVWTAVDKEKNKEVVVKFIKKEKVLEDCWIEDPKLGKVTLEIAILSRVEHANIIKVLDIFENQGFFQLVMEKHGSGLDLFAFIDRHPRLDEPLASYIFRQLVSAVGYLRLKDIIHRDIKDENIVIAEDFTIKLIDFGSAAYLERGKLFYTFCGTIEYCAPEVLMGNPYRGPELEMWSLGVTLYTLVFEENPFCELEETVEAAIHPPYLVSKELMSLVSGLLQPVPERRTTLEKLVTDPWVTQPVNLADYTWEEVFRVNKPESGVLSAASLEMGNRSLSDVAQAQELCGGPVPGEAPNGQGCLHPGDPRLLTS
Serine/threonine-protein kinase pim-1 (Homo sapiens), sequence (P11309 whole entry, looked up): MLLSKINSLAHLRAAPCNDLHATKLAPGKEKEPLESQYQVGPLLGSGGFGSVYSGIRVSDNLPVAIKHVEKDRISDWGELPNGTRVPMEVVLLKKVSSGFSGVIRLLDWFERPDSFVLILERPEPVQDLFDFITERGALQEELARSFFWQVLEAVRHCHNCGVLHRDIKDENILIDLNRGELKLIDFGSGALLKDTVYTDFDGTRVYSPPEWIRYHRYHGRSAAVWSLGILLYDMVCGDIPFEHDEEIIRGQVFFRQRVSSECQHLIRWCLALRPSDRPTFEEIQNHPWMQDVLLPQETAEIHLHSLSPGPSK
Serine/threonine-protein kinase MARK2 (Homo sapiens), sequence (Q7KZI7 whole entry, the tested form may be a part): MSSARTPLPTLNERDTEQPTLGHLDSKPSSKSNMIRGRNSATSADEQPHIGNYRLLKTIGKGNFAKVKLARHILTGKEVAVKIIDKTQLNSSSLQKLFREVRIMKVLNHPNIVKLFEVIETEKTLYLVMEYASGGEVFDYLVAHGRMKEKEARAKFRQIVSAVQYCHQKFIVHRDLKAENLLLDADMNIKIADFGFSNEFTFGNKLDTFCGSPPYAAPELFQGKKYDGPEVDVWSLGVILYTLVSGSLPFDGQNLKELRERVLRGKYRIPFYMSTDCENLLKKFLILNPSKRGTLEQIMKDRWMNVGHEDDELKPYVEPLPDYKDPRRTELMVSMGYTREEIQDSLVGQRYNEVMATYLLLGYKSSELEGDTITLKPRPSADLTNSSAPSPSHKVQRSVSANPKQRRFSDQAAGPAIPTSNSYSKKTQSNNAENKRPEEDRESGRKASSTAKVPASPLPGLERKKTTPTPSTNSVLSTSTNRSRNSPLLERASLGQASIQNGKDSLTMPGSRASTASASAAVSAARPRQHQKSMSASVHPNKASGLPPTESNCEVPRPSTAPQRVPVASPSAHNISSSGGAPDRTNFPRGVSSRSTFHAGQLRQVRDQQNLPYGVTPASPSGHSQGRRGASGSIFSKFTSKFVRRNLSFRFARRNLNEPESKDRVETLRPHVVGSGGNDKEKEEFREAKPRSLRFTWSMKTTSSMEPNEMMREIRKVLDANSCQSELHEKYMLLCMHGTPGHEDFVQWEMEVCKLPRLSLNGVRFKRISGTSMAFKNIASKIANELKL
Maternal embryonic leucine zipper kinase (Homo sapiens), sequence (Q14680 whole entry, looked up): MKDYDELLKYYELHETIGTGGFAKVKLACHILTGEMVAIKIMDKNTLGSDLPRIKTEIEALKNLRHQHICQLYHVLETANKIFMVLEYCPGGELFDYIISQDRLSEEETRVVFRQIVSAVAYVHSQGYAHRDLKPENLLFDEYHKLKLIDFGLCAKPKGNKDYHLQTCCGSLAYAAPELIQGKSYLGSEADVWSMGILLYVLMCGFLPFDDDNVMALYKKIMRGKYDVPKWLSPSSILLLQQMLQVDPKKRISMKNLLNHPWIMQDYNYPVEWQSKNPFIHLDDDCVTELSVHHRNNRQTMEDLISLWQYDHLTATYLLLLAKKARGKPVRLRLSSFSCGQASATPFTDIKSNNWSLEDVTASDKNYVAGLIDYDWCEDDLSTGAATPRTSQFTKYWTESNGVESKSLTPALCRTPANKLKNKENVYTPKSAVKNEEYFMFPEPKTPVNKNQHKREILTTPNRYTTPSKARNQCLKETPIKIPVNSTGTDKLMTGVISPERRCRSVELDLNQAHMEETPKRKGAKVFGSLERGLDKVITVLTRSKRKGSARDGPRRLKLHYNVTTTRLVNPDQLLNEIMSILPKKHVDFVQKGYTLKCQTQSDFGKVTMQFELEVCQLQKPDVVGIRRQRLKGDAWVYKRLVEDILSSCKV

SMILES | inhibition [1] | inhibition [2] | inhibition [3] | inhibition [4] | inhibition [5] | inhibition [6] | inhibition [7] | inhibition [8] | inhibition [9] | inhibition [10] | inhibition [11] | inhibition [12] | inhibition [13] | inhibition [14] | inhibition [15] | inhibition [16] | inhibition [17] | inhibition [18] | inhibition [19] | inhibition [20]
Nc1nc(-c2cccc(Cl)c2)c(-c2ccc3ncccc3n2)s1 | 6.68% | 1.87% | -0.31% | 4.19% | 11.3% | 3.39% | 9.69% | 2.72% | 7.56% | 1.01% | -0.63% | 0.04% | 1.47% | 6.45% | 11.3% | 5.42% | 10.1% | 1.14% | 3.59% | -0.44%
COc1ccc2[nH]c3c4[nH]c5ccc(OC)cc5c4c4c(c3c2c1)C(=O)NC4=O | 33.5% | 3.93% | 15.9% | 22.3% | 77.6% | 6.39% | 11.5% | 8.34% | 18.1% | 1.57% | 11.8% | -0.49% | -1.47% | 48.4% | 73.3% | 9.06% | 39.8% | 28.7% | 74.2% | 21.4%
Clc1ccc(-c2nn3ncccc3c2-c2ccnc(Nc3ccccc3)n2)cc1 | 8.43% | 0.1% | 1.26% | 2.47% | 1.1% | 0.8% | 3.07% | 0.53% | 1.38% | 0.74% | 0.63% | -0.14% | 0.05% | 1.22% | 3.66% | 0.85% | 0.51% | 0.13% | 0.33% | 0.34%
CCN1CCC(CC(=O)Nc2n[nH]c3nnc(-c4cccc(F)c4F)cc23)CC1 | 2.57% | 2.32% | 2.11% | 3.71% | 2.39% | 1.66% | 2.05% | 1.98% | 2.98% | -2.03% | 1.15% | 0.77% | 1.59% | 5.02% | 5.09% | 3.86% | 4.27% | 0.56% | 0.7% | 0.39%
